Assay outcomes as filed in PubChem.
The list is not random: actives were taken first. Their share in the collection is about 3.3%.
S16 viability = Cell viability qHTS assay in S16 Pmp22-F2sN cells | Potency, µM (highest dose often 57.5 µM), inactives show top-dose activity change, negative = cytotoxicity, most hits filed as cytotoxic | 43,000 compounds, 0.48% hits | S16 Pmp22-F2sN Schwann cells viability, CellTiter-Glo, 24 h; also: % is scaled to controls: 0 for no effect and ±100 for the full control effect; nearly all actives have a fitted effect of over 65% in size
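Viability was measured by CellTiter-Glo luminescence (15 min, room temperature). This followed 24 h at 37 °C of compound exposure (23 nL pin transfer) in S16 Pmp22-F2sN Schwann cells, 500-1,000 per well.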
PMP22 txn prim = Cell-based coincidence reporter assay to measure PMP22 gene transcription in S16 Pmp22-F2sN cells - Primary screen. S16 Pmp22-F2sN Schwann cells (luciferase reporters placed in the Pmp22 gene), FLuc/NLuc coincidence luminescence, 24 h. Potency, µM (doses to about 57.5 µM), for inactives: at the top dose activity change, negative = inhibition, usual class: inhibitors. 43,000 compounds, 2% hits. AID 1508649, 2021; active = clear falling dose curves in both reporters; inconclusive = both reporters move, but less clearly or upward; inactive = either reporter flat; the % is the NLuc reporter signal; also: % is scaled to controls: 0 for no effect and ±100 for the full control effect
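qHTS, 1536-well. Cells seeded, compounds added by pin tool, 24 h 37C. Nano-Glo reagent 1 (lysis/FLuc), 10 min RT, read; Stop&Glo, 10 min RT, read NLuc.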
FH mod = Identification of activators of human fumarate hydratase by quantitative high-throughput screening; FH coupled MDH/diaphorase resazurin fluorescence, 15 min; Potency, µM (top dose mostly 79.9 µM), for the others: at the highest dose activity change, negative = inhibition, actives largely listed as inhibitors; 54,000 compounds, 0.22% hits; AID 1347055, 2019; also: % is scaled to controls: 0 for no effect and ±100 for the full control effect; the screen sought activators but most active calls are inhibition curves; nearly all actives have a fitted effect of over 45% in size
Target sequence (P07954 whole entry, looked up): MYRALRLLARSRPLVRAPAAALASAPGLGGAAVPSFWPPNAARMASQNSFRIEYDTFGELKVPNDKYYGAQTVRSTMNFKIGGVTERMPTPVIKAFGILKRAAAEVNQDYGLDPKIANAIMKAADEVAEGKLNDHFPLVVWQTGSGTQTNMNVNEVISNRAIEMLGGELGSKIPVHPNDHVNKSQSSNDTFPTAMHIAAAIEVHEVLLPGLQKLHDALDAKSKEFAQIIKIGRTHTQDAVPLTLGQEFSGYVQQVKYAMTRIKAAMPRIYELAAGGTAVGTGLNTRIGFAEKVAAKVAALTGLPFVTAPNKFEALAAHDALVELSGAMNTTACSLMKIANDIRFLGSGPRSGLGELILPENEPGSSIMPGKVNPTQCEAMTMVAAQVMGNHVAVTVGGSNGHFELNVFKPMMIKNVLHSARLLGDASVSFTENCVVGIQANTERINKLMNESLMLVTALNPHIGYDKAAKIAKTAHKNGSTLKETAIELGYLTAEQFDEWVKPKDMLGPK
pS6 MEF inh = Acumen qHTS Assay for Inhibitors of the mTORC1 Signaling Pathway in MEF (Tsc2-/-, p53-/-) Cells: Sytravon; Tsc2-/- p53-/- MEF, phospho-rpS6 immunofluorescence/PI, 24 h; Potency, µM (top dose mostly 38.3 µM), inactives show at the top dose activity change, negative = inhibition, actives largely listed as inhibitors; 44,000 compounds, 0.78% hits;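 also: plate controls were DMSO for no effect and rapamycin for full effect; nearly all actives have a fitted effect of over 50% in size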
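Cell-based qHTS: Tsc2-/- p53-/- MEF, 24 h cpd, 37 °C; fix/perm, anti-phospho-S6 Alexa-488 + PI; Acumen 488 nm scan; pS6/PI ratio, % positive cells; rapamycin 7.5 nM = inhibition ref; PI count = viability.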
HTT-AS promoter = Primary qHTS for Identification of Small Molecule Activators of Huntingtin-Antisense Promoter Activity | AID 1508624, 2021 | HEK293 HTT-AS promoter firefly luciferase reporter, 24 h; response scale: percent change from vehicle, -100% = no light | Potency, µM (top dose mostly 57.5 µM), for the others: top-dose activity change, positive = activation, hits mostly activators | 48,000 compounds, 0.24% hits; also: nearly all actives have a fitted effect of over 55% in size
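Quantitative HTS used concentration series of up to 57.5 uM final on HEK293 luciferase reporter cells, 24 h at 37 degrees C. Readout was Dual-Glo firefly luminescence.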
HTT prom inh = Primary qHTS for Identification of Small Molecule Inhibitors of Huntingtin Promoter Activity. Potency, µM (titrated, usually from 57.5 µM), for inactives: top-dose activity change, negative = inhibition, hits mostly inhibitors. 48,000 compounds, 0.93% hits. HEK293 HTT promoter firefly luciferase reporter, 24 h; also: nearly all actives have a fitted effect of over 50% in size
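Firefly luciferase readout (Dual-Glo, 10 min RT) after 24 h, 37 °C compound exposure (final up to 57.5 uM) of HEK293 reporter cells cultured 24 h beforehand; PTC124 at 50 uM final as control inhibitor; activity scaled vehicle 0%, zero RLU -100%.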
Active calls of the source: *; ! = repeats disagree; [ ] = another dose, or the depositor's remark. Unless noted, calls follow the shape of the dose curve; as a rule, active = well fitted curve in the direction sought with a large enough effect; inconclusive = small, poorly fitted or top-dose-only effect, or another doubt; inactive = no such curve, though single readings can be large; an effect the other way counts as inactive or inconclusive. Potency is read from the fitted curve at half-maximal effect.

For CC(=O)c1cccc(NC(=O)c2noc3c2CSc2ccccc2-3)c1 the results were S16 viability 15%, PMP22 txn prim inconclusive, FH mod 6%, pS6 MEF inh -2%, HTT-AS promoter 1.4µM* and HTT prom inh 52%.
For CCOc1ccccc1NC(=O)CN1C(=O)C(=O)c2ccccc21 the results were S16 viability -30%, PMP22 txn prim inconclusive, FH mod -2%, pS6 MEF inh 2.6µM*, HTT-AS promoter -12% and HTT prom inh -12%.
`COc1ccc(NC(=O)Cn2c(=O)n(Cc3ccc(C(=O)NCc4ccccc4Cl)cc3)c(=O)c3ccccc32)cc1OC` gave S16 viability -12%, PMP22 txn prim -43%, FH mod -25%, pS6 MEF inh -4%, HTT-AS promoter -10% and HTT prom inh -2%.
Screening Nc1nc2c(ncn2C2OC3COP(=O)(O)OC3C2O)c(=O)[nH]1 (centres undefined) returned FH mod 0%.
COc1cc(OC)c(NC(=O)c2c3c(nc4ccccc24)C(=O)N(C2CCCCC2)C3)cc1Cl was read as S16 viability 25µM*, PMP22 txn prim inconclusive, FH mod -14%, pS6 MEF inh -9%, HTT-AS promoter -11% and HTT prom inh -28%.
Screening COC(=O)c1cc2sccc2n1CC(=O)Nc1cc(Cl)ccc1OC returned S16 viability -25%, PMP22 txn prim inconclusive, FH mod -2%, pS6 MEF inh -25%, HTT-AS promoter -85% and HTT prom inh 28µM*.
Cc1oc(-c2cccc(Cl)c2)nc1CN1CCC(C(=O)NCCCN2CCN(c3ccccc3F)CC2)CC1 was read as S16 viability inconclusive, PMP22 txn prim 7.9µM*, FH mod 9%, pS6 MEF inh -17%, HTT-AS promoter -25% and HTT prom inh -32%.
Screening CCOc1ccc(-c2cn3c(n2)sc2cc(C(=O)NCCCN(CC)CC)ccc23)cc1 returned S16 viability 10µM*, PMP22 txn prim 4.5µM*, FH mod 8%, pS6 MEF inh -4%, HTT-AS promoter -66% and HTT prom inh inconclusive.
`COc1cc(Cl)c(NS(=O)(=O)c2ccc3c(c2)CC(C)N3C(=O)C2CCC2)c(OC)c1` (centres undefined) gave S16 viability inconclusive, PMP22 txn prim 12µM*, FH mod -27%, pS6 MEF inh -2%, HTT-AS promoter -87% and HTT prom inh 8.9µM*.
Screening CN(C)CC1CCn2cc(c3ccccc32)C2=C(C(=O)NC2=O)c2cn(c3ccccc23)CCO1 (centres undefined) returned FH mod 0%.
Screening COC(=O)C[C@@H]1C(C(=O)O)=CO[C@@H](O[C@@H]2O[C@H](CO)[C@@H](O)[C@H](O)[C@H]2O)/C1=C\COC(=O)/C=C/c1ccc(O)c(OC)c1 returned FH mod -5%[20.6 µM].
For CCn1c(CN2CCCCC2)nc2cc(NC(=O)c3ccccc3[N+](=O)[O-])ccc21 the results were S16 viability -7%, PMP22 txn prim inconclusive, FH mod -18%, pS6 MEF inh -10%, HTT-AS promoter -16% and HTT prom inh -23%.
Cc1cccc(-n2ncc3c(NCCOCCO)ncnc32)c1 was read as S16 viability 2%, PMP22 txn prim -11%, FH mod -5%, pS6 MEF inh 8%, HTT-AS promoter 4µM* and HTT prom inh 39%.
For COc1ccc(C(=O)Nc2cc(C(F)(F)F)ccc2N2CCN(c3ccccc3)CC2)cc1OC the results were S16 viability 7%, PMP22 txn prim -15%, FH mod 9%, pS6 MEF inh 4%, HTT-AS promoter -4% and HTT prom inh -1%.
CCCCOc1ccc(CC/C=C2\SC(=O)N(CCN)C2=O)cc1 was read as FH mod 3%.
COc1ccc(CCNC(=O)Cn2nc(C)c3c(C)n(-c4ccc(C)cc4)nc3c2=O)c(OC)c1 was read as S16 viability 4%, PMP22 txn prim inconclusive, FH mod -14%, pS6 MEF inh -16%, HTT-AS promoter -68% and HTT prom inh 2.5µM*.
`CC(C)Oc1cccc(C2CC(=O)Nc3cc4c(cc32)OCO4)c1` (centres undefined) gave S16 viability inconclusive, PMP22 txn prim 4.3µM*, FH mod -9%, pS6 MEF inh 6.6µM*, HTT-AS promoter -41% and HTT prom inh inconclusive.
Screening CCCCc1ccc(NC(=O)c2ccc3c(c2)CCN3S(=O)(=O)CC)cc1 returned S16 viability -2%, PMP22 txn prim inconclusive, FH mod 2%, pS6 MEF inh -5%, HTT-AS promoter -47% and HTT prom inh 22µM*.
COc1ccc2cc(CNc3ccccc3)c(=O)n(CC(=O)Nc3ccc(C)cc3C)c2c1 was read as S16 viability -11%, PMP22 txn prim -18%, FH mod 3%, pS6 MEF inh 7.4µM*, HTT-AS promoter -23% and HTT prom inh -24%.
Screening COc1ccc(CNC(=O)c2nc(SC(C)C)ncc2Cl)cc1 returned S16 viability -4%, PMP22 txn prim -55%, FH mod -19%, pS6 MEF inh -7%, HTT-AS promoter 11% and HTT prom inh -22%.
`CC(C)(O)C1CC=C(C(=O)OCC2OC(Oc3c(O)cc(C(=O)O)cc3O)C(O)C(O)C2O)CC1` (centres undefined) gave FH mod -1%[53.3 µM].
Screening COc1ccc(NC(=O)NCC2CCN(Cc3ccccc3F)CC2)c(OC)c1 returned S16 viability -1%, PMP22 txn prim inconclusive, FH mod 2%, pS6 MEF inh -1%, HTT-AS promoter 8% and HTT prom inh -11%.
`C[C@@H]([C@@H](O)c1ccc(O)cc1)N1CCC(O)(c2ccccc2)CC1` gave FH mod 24%.
CC(C)CCNc1ncccc1C(=O)N1CCN(Cc2ccccc2)CC1 was read as FH mod 4%.
For Cn1c(=O)oc2cc(S(=O)(=O)N3CCC(C(=O)N4CCN(c5ccc(Cl)cc5)CC4)CC3)ccc21 the results were S16 viability inconclusive, PMP22 txn prim 13µM*, FH mod -8%, pS6 MEF inh -3%, HTT-AS promoter -30% and HTT prom inh inconclusive.
